Shown are actives, neighbours in structure and some others; about 6.2% of the full set was active somewhere.
MARV entry inh – qHTS for inhibitors of binding or entry into cells for Marburg Virus. Marburg virus pseudotyped entry inhibition, cell reporter. Potency, µM (titrated, usually from 37.8 µM), inactives show at the top dose activity change, negative = inhibition, hits mostly inhibitors. hit rate 1.8% among 300,000. AID 540276, 2011; calls by dose curve; tested in HEK293 cells; further: potency means the concentration at half of the fitted maximal effect
FMDV antiviral – High Throughput Screening for Foot and Mouth Disease Virus Antivirals. FMDV antiviral cell-based qHTS. Potency, µM (titrated, usually from 57.9 µM), for the others: top-dose activity change, negative = inhibition, actives largely listed as inhibitors. hit rate 1.2% among 410,000. AID 1159524, 2015; calls by dose curve; tested in HEK293T cells; further: read-out not given here; potency means the concentration at half of the fitted maximal effect; nearly all actives have a fitted effect of over 45% in size
Lassa entry inh – qHTS for Inhibitors of binding or entry into cells for Lassa Virus. Lassa virus pseudotype entry inhibition, cell reporter. AID 540256, 2011. hit rate 1.2% among 300,000. Potency, µM (highest dose often 37.9 µM), inactives show top-dose activity change, negative = inhibition, hits mostly inhibitors; calls by dose curve; tested in HEK293 cells; further: potency means the concentration at half of the fitted maximal effect; nearly all actives have a fitted effect of over 50% in size
HCMV inh – qHTS Assay for inhibitors of the human cytomegalovirus (HCMV). HFF cells, HCMV-luciferase reporter, 72 h; active compounds read low. activity change, negative = inhibition, % at 57.5 µM. hit rate 4.5% among 410,000; in the data active means activity change below about -60%; inconclusive means no clear call, values can overlap the other calls; inactive means above about -39%
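Screen run at 2 compound doses on HFFs infected with reporter HCMV, MOI 1 PFU/cell. Luciferase activity from cell lysates at 72 h post infection gave inhibition relative to buffer-only and Salinomycin wells.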
The depositor's hits bear a star; u = inconclusive; x = no result shown; [ ] = remark or other dose. On the % scale 0 is the no-effect control and ±100 the full control effect.

SMILES	MARV entry inh	FMDV antiviral	Lassa entry inh	HCMV inh
CCC(C)Oc1cc(-c2ccnc(Nc3cccc(Cl)c3)n2)ccn1 (stereo unspecified)	x	-2%	x	-86*
Cc1ccc(Sc2nnc(-c3ccccc3)cc2C#N)cc1	10%	-10%	1%	29
COc1ccc2nc3c(cc2c1)c(NC(=O)C1CCCO1)nn3CC(C)C (stereo unspecified)	u	6%	-4%	3
CC1COCC(C)N1C1=C(Cl)C(=O)c2ccccc2C1=O (stereo unspecified)	u	40µM*	u	91
COc1cccc(Nc2sc(C(=O)c3ccc(Cl)cc3)c(N)c2C(=O)NCCc2ccc(OC)c(OC)c2)c1	x	-16%	-24%[46.1 µM]	36
COc1ccc(CNC(=O)CN2C(=O)NC(C)(c3ccc(C(C)(C)C)cc3)C2=O)cc1 (stereo unspecified)	u	u	-19%	-37
CCOC(=O)C1C(=O)NCC2CCCC21 (stereo unspecified)	21%	9%	5%	18
CC12CCC(=O)N1C(C(=O)NNC(=O)c1ccc(Cl)cc1)CS2 (stereo unspecified)	u	-17%	17%	-2
CCN(CC)CCn1c2ccccc2c2cnc(N=CN(C)C)c(C#N)c21	u	-9%	u	-94*
O=C(Nc1ccc2c(c1)CCC2)C1CCN(c2c3c(nc4ncnn24)CCC3)CC1	u	u	u	-101*
COc1cc2[nH]c(=O)n(CCC(=O)N3CCN(c4cc(Cl)ccc4C)CC3)c(=O)c2cc1OC	u	u	-23%	-64*
CC(C)(C)C(=O)Nc1nc(-c2ccccc2)ns1	u	-37%	u	-21
Cc1ccc2c(CN3CCN(S(=O)(=O)c4ccc5c(c4)OCCO5)CC3)cc(=O)oc2c1C	u	u	u	-78*
CC(=O)N1c2ccc(S(=O)(=O)N3CCC(C(=O)Nc4cccc(C)c4)CC3)cc2CC1C (stereo unspecified)	u	u	u	-68*
CCOC(=O)[C@]12CCCC=C1N(Cc1ccco1)C(=O)[C@H](CC(=O)N1CCSCC1)C2	x	-12%	x	-82*
COc1ccc(OCC(=O)N2CCN(c3cccc(Cl)c3)CC2)cc1	u	0%	-9%	-24
Cc1cccc(S(=O)(=O)c2c(N)n(/N=C/c3cccnc3)c3nc4ccccc4nc23)c1	u	x	-27%	u
COc1ccc2c(c1)cc1n2CCN=C1N	10µM*	x	2%	12
Cc1cc(C)c(C(=O)Nc2ccccc2)c(SCC(=O)Nc2ccc(Br)cc2C)n1	u	-11%	-18%[46.1 µM]	-69*
O=C(O)c1ccc(N=Nc2c(O)ccc3ncccc23)cc1	x	5.6µM*	x	u
COc1ccc(-c2cn(-c3ccc(Cl)cc3)c3[n+]2CCCCC3)cc1	-18%	-16%	u	-66*
COc1ccc(N(C)C(=O)NCc2noc3ccc(C)cc23)c(OC)c1	x	-14%	2%[46.1 µM]	-82*
O=c1nc(/C=C/c2ccccc2C(F)(F)F)cc(C(F)(F)F)[nH]1	x	-18%	x	19
c1ccc2sc(C3(N4CCCCC4)CCCCC3)cc2c1	7.1µM*	-21%	u	x
Cc1oc(-c2ccc(Cl)cc2)nc1CS(=O)CC(=O)NCCCN1CCN(Cc2ccccc2)CC1 (stereo unspecified)	x	-13%	x	-93*
SMILES	MARV entry inh	FMDV antiviral	Lassa entry inh	HCMV inh
CCOc1cc2[nH]c(=O)n(CCCCC(=O)N3CCN(c4cccc(Cl)c4)CC3)c(=O)c2cc1OCC	x	25µM*	u	7
CCc1ccc(CNC(=O)C2CCCN(c3nnc(C)c4c(C)n(-c5ccccc5)nc34)C2)cc1 (stereo unspecified)	x	u	-24%[46.1 µM]	-108*
Cc1cccc(Cn2c(-c3cccs3)nc3ccccc32)c1	-9%[46.1 µM]	-4%	-17%[46.1 µM]	-6
CCOC(=O)c1c(C)[nH]c(C)c1C(=O)CN1C(=O)NC2(CCC(C)CC2)C1=O (stereo unspecified)	20%	-25%	-7%	65
C=C1SC(Nc2c(C)cc(C)cc2C)=NC12CCCCC2	3.5µM*	u	u	-89*
CCCCn1c(=N)n(CCOc2ccc(C)cc2)c2ccccc21	u	u	u	-37
Cc1cc2c(c(-c3cnccn3)c1)OC(CNC(=O)C1CCCN(C)C1)C2 (stereo unspecified)	x	-12%	x	x
O=C(CSc1c2c(nc3ccc(Cl)cc13)CCCC2)N1CCCCC1	6%[46.1 µM]	u	-16%[46.1 µM]	1

Source: PubChem BioAssay (National Center for Advancing Translational Sciences (NCATS))
